# Assay outcomes as filed in PubChem BioAssay.
# YjeE inh: qHTS Assay for Inhibitors of YjeE; tRNA threonylcarbamoyladenosine biosynthesis protein TsaE (Escherichia coli (strain …; Potency, µM; purified YjeE enzyme, qHTS inhibition assay; 0.05% of 71,000 active
#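 Purified YjeE (10 uM) with BODIPY Texas Red-labeled ADP probe (2 uM); compounds pin-transferred, 15 min at room temperature. Binding inhibition read as decreased fluorescence polarization; ADP titration as control.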
# Pol III holo inh: qHTS Assay for Inhibitors of DNA Polymerase III Holoenzyme System | reconstituted DNA polymerase III holoenzyme replication, biochemical | AID 603, 2007 | 0.25% of 71,000 active | Potency, µM (highest dose often 57.1 µM), for inactives: at the top dose activity change, negative = inhibition; further: potency means the concentration at half of the fitted maximal effect; on the % scale 0 is the no-effect control and ±100 the full control effect
#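 Reconstituted *E. coli* holoenzyme (0.35 nM Pol III, 1 nM beta, 154 nM SSB, 2 nM primase) was preincubated with compound for 15 min at RT. Synthesis on 1.4 nM ssM13Gori ran 35 min, then was stopped with PicoGreen/EDTA and read as dsDNA fluorescence.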
# Tau filament bind: qHTS Assay for Tau Filament Binding. recombinant tau filaments, thioflavin S fluorescence, 15 h; filaments grown with octadecylsulfate alongside compound. Potency, µM (series often up to 57.1 µM), for inactives: top-dose activity change, negative = inhibition. 2% of 71,000 active;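 further: potency means the concentration at half of the fitted maximal effect; on the % scale 0 is the no-effect control and ±100 the full control effect; actives lower thioflavin S fluorescence by blocking filaments or displacing dye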
#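 Thioflavine S fluorescence (ex 450, em 510 nm) reports filaments formed from 1 uM human tau plus 30 uM ODS over 15 h at 37 C (10 mM HEPES pH 7.4, 100 mM NaCl, 5 mM DTT); compounds displacing dye or blocking filaments lower signal.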
# BRCT inh green: qHTS Assay for Inhibitors of BRCT-Phosphoprotein Interaction (Green Fluorophore); 0.05% of 75,000 active; Potency, µM (series often up to 76.9 µM), for inactives: at the top dose activity change, negative = inhibition, usual class: inhibitors; AID 875, 2007; Breast cancer type 1 susceptibility protein (Homo sapiens), P38398; BRCA1 BRCT-phosphopeptide binding, green fluorescence polarization;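 further: potency means the concentration at half of the fitted maximal effect; plate controls were peptide without protein for full effect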
#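 Compounds were incubated for 12 min at room temperature with a complex of 100 nM fluorescein-tagged pBACH1 decapeptide and 250 nM His-tagged BRCT protein. Buffer was phosphate pH 7.3 with EDTA, DTT and Tween 20. Disruption of binding lowers the polarization signal.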
# BRCT PPI red: qHTS Assay for Inhibitors of BRCT-Phosphoprotein Interaction (Red Fluorophore). BRCT-phosphopeptide binding, red fluorescence polarization. Potency, µM (series often up to 76.9 µM), inactives show at the highest dose activity change, negative = inhibition, hits mostly inhibitors. 0.03% of 75,000 active; further: on the % scale 0 is the no-effect control and ±100 the full control effect
#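 Fluorescence polarization: 100 nM His-tagged BRCA1 BRCT with 100 nM TAMRA-labelled phospho-BACH1 decapeptide, phosphate buffer pH 7.3 with 150 mM NaCl, DTT, 0.01% Tween 20; 12 min RT. Binding inhibition seen as FP decrease.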
# Hsp90 Hop PPI: qHTS Assay for Disrupters of an Hsp90 Co-Chaperone Interaction; Hsp90 C-terminal peptide / TPR2A (Hop) interaction, human; AlphaScreen TPR2A-His6 binding biotin-Hsp90 C-terminal peptide; Potency, µM (series often up to 57 µM), for inactives: top-dose activity change, negative = inhibition; 0.44% of 71,000 active; active means well fitted curve in either direction with a large enough effect; inconclusive means small, poorly fitted or top-dose-only effect, or another doubt; further: potency means the concentration at half of the fitted maximal effect; on the % scale 0 is the no-effect control and ±100 the full control effect
# An asterisk follows results filed as active; i = inactive; ? = inconclusive; / = no result given; ! = a repeat was not active; [ ] = dose if it differs, or a comment. Only some compounds are listed: those with a hit (about 2.3% of all), similar ones and a draw of the others. Unless noted, the call rests on the fitted dose curve; in most records, active means well fitted curve in the direction sought with a large enough effect; inconclusive means small, poorly fitted or top-dose-only effect, or another doubt; inactive means no such curve, though single readings can be large; an effect the other way counts as inactive or inconclusive.
SMILES,YjeE inh,Pol III holo inh,Tau filament bind,BRCT inh green,BRCT PPI red,Hsp90 Hop PPI
COc1ccc(Nc2cc(C(=O)NCCCN3CCN(C)CC3)c3ccccc3n2)cc1OC,i,-2%,16µM*,-3%,-1%,-4%
COc1ccc2c(C(=O)CN(C)C3CCCCC3)c[nH]c2c1,i,-6%,25µM*,3%,0%,-5%
N=c1c(C(=O)NCc2ccco2)cc2c(=O)n3ccccc3nc2n1CCc1ccccc1,i,-16%,0.63µM*,10%,1%,-11%
CN(C)CC(CN(C)C)c1ccccn1,i,-11%[11.4 µM],0%[11.4 µM],0%[15.4 µM],-1%[15.4 µM],-3%[11 µM]
CCCOc1ccc(N2C(=O)CC(N(O)c3ccccc3)C2=O)cc1 (centres undefined),i,5%,25µM*,0%,1%,-3%
CCCCNC(=O)c1cc2c(=O)n3cccc(C)c3nc2n(Cc2ccccc2)c1=N,i,-1%,0.2µM*,-1%,0%,-4%
Cc1ccc2c(C)nc(Nc3nc(CSc4nnnn4-c4ccccc4)cc(=O)[nH]3)nc2c1,i,13µM*,35%,-2%,-1%,-5%
Cc1ccc(Cn2c(=N)c(C(=O)NCc3ccco3)cc3c(=O)n4ccccc4nc32)cc1,i,0%,3.2µM*,1%,0%,-2%
C=C(C)COc1ccc(-c2nc(N)ncc2-c2ccc(OC)cc2)c(O)c1,i,-8%,13µM*,3%,-1%,-25%
CN(C)CCCN1c2ccccc2Sc2ccc(Cl)cc21,i,-12%[25.6 µM],5µM*,-2%[3.08 µM],1%,-12%[26 µM]
CCOc1ccc2[nH]c(C)cc(=O)c2c1,i,1%,-20%,-1%,2%,-1%[2.3 µM]
COc1ccc2nc(/N=C\N(C)C)sc2c1,i,-2%,-13%,-4%,0%,-6%
Cn1c(=O)c(-c2ccc(Cl)cc2)nc2cnc(Oc3cccc(Cl)c3)nc21,i,-8%,?,0%,0%,0%
O=C(O)c1c2c(c(O)c3c1CN(C1CCCCC1)CO3)OCN(C1CCCCC1)C2,i,-22%[11.4 µM],-3%[11.4 µM],-1%[15.4 µM],-1%[15.4 µM],?
CCOC(=O)c1sc(NC(=O)CSc2ncn[nH]2)c(C#N)c1C,i,-5%,-28%,0%,-1%,-8%
CN1C=CC=C/C1=C1\SC(=S)N(C2CCCCC2)C1=O,i,-5%[11.4 µM],4µM*,-1%,0%,?
CN(C)CCCN1c2ccccc2Sc2ccc3ccccc3c21,i,-10%[11.4 µM],2.5µM*,-2%[15.4 µM],1%[15.4 µM],-4%[11 µM]
COc1ccc(N2CCN(c3nc(=S)n(-c4ccccc4)c(C)c3C(C)=O)CC2)cc1,i,0%,5µM*,29%,-3%,-18%
O=C(O)CSc1cc(-c2ccccc2)nc2ccccc12,i,8%[11.4 µM],-2%[11.4 µM],0%[15.4 µM],1%[15.4 µM],-2%[11 µM]
CCOC(=O)C1CCCN(C(=O)c2cc(Nc3ccc(OC)c(OC)c3)nc3ccccc23)C1 (centres undefined),i,-5%,-27%,-3%,-2%,-15%
CC(=O)c1cccc(NC(=O)C2CCN(S(=O)(=O)c3ccc(C)cc3)CC2)c1,i,-5%,5%,4%,1%,1%
CN1CCc2c(sc3c2c(=O)n(-c2ccccc2)c2nnc(SCc4ccc(F)cc4)n32)C1,i,-1%,4µM*,1%,-1%,-13%
CCc1nc2oc3cc(OC)ccc3c(=O)c2c(=O)n1Cc1ccco1,i,-7%,-10%,2%,-1%,-9%
CCC(CC)COC(=O)C(C#N)c1nc2ccccc2nc1N1CCOCC1 (centres undefined),i,-7%,3.2µM*,2%,0%,-7%
CC(C)C(=O)N(Cc1cc2ccccc2[nH]c1=O)C(C)C,i,-8%,4%,-2%,-1%,-2%
SMILES,YjeE inh,Pol III holo inh,Tau filament bind,BRCT inh green,BRCT PPI red,Hsp90 Hop PPI
CN1CCC[C@@H]1c1cccnc1.O=C(O)c1ccccc1O.O=C([OH2+])c1ccccc1O.O=C([OH2+])c1ccccc1O.O=C([OH2+])c1ccccc1O.[Cu],i,-5%[11.4 µM],-16%[11.4 µM],-1%[15.4 µM],-1%[15.4 µM],0%[11 µM]
N[C@@H](Cc1nn[nH]n1)C(=O)O,i,14%[11.4 µM],-9%[11.4 µM],-1%[15.4 µM],1%[15.4 µM],-4%[11 µM]
On1onc2c3cc(-c4ccccc4)nc3ccc21,i,-8%,13µM*,1%,0%,-28%
COCC(C)OC(=O)C(C#N)c1nc2ccccc2nc1N1CCN(Cc2ccccc2)CC1 (centres undefined),i,-3%,3.2µM*,-2%,0%,-7%
S=C(c1ccc(-c2cccc(Cl)c2)o1)N1CCOCC1,i,-2%,16µM*,-5%,0%,-30%
Cc1cccc(Nc2nc(-c3ccccn3)cs2)n1,i,-6%,-2%,-1%,-1%,-8%
CCOC(=O)CSc1nc2ccccc2c(=O)n1C1CCCC1,i,-7%,-13%,-2%,-1%,-3%
Cc1cc2cc(CN3C(=O)c4ccccc4C3=O)ccc2n1C,i,-9%,20µM*,-1%,-21%,-10%
Nc1nc2ccccc2[nH]1,i,2%,-14%,-1%,2%,-1%
CCOc1ccc(OCC)c(NS(=O)(=O)c2cccc3nsnc23)c1,i,-4%,25µM*,-4%,0%,-12%
Oc1ccccc1CNc1nc2ccccc2n1CCN1CCCCC1,i,4%,14%,-1%,-4%,-6%
O=C(OCC(=O)N1CCCC1)c1cncc(Br)c1,i,-2%,-3%,-4%,-1%,-2%
Cn1c(=O)oc2cc(S(=O)(=O)Nc3ccc4c(c3)OCO4)ccc21,i,-4%,20µM*,-1%,-1%,-26%
O=C(NC1CCCC1)C(c1cccs1)N(Cc1ccco1)C(=O)c1csnn1 (centres undefined),i,-1%,8%,-1%,0%,-12%
